Measurements published in PubChem BioAssay (Tox21).
Records with an inconclusive call do not appear. A number with no mark means an inactive call. Calls come from the whole dose curve; as a rule, active = well fitted cell-killing curve with a large enough effect in the repeat runs; inconclusive = weak or mixed curves, or effect the other way; inactive = flat fitted curve, though single readings scatter.

assay: Human pregnane X receptor (PXR) small molecule agonists, qHTS cell viability counter screen (AID 1346977); settings: PXR-Luc HepG2 viability, CellTiter-Fluor, 24 h; series mostly up to 92.4 µM; activity change, negative = cytotoxicity: at the top concentration; note: nearly all actives have a fitted effect of over 50% in size
From the text: U.S. Tox21 Program National Center for Advancing Translational Sciences [NCATS] NIH Chemical Genomics Center [NCGC] U.S. Environmental Protection Agency [EPA] National Institutes of Environmental Health Sciences [NIEHS] National Toxicology Program [NTP] U.S. Food and Drug Administration [FDA] Tox21 Assay Overview: The human pregnane X receptor (hPXR) regulates the expression of several drug metabolizing enzymes and induction of these proteins is a major mechanism for developing drug resistance in cancer. One such key enzyme catalyzing the drug metabolism is cytochrome P450 3A4 (CYP3A4). Changes in CYP3A4 expression affect drug metabolism, thereby reducing the therapeutic efficacy and altering toxicological response to a drug and which finally causes adverse drug interaction. To screen Tox21 libraries for compounds that activate hPXR-mediated CYP3A4 gene expression, PXR-Luc HepG2 cells were used. Also cytotoxicity of the compounds was tested in parallel by measuring the cell viability using CellTiter-Fluor assay system in the same wells.
Tox21 Assay Protocol Summary: PXR-Luc HepG2 cells were dispensed at 2,000 per well in 5uL of assay medium containing 5% charcoal-stripped FBS into white solid bottom 1536-well plates (Corning Life Sciences, Corning, NY) using a Multidrop Combi (Thermo Scientific, Waltham, MA) dispenser. The assay plates were incubated at 37 C and 5% CO2 for 5hr, and then 23nL of compounds dissolved in DMSO and positive control were transferred using a Pintool station (Wako, San Diego, CA). The assay plates were incubated at 37C and 5% CO2 for 24hr. For cytotoxicity read, after 23hr incubation at 37C, 1uL CellTiter-Fluor reagent (Promega Corporation, Madison, WI) was added to each well of the assay plates using Flying Reagent Dispenser (FRD, Aurora Discovery, San Diego, CA). After 1hr incubation at 37C and 5% CO2, the fluorescence signal was quantified using a ViewLux plate reader (PerkinElmer, Shelton, CT).
% is set by controls: 0 for no effect and ±100 for the full control effect.

Row | SMILES | activity change, negative = cytotoxicity
1 | NC/C=C/C(=O)O | -1.63% [at 42.5 µM]
2 | C=Cc1ccccc1 | 3.92%
3 | COC(=O)/C=C(/C)N | 10.2% [at 42.5 µM]
4 | CC(=O)OC1C2(C)CCC(C2)C1(C)C (stereo not given) | 3.71%
5 | COC(=O)C(C)O (stereo not given) | -5.79%
6 | O=C1CCN(c2ccccc2)N1 | -1.64%
7 | COc1ccccc1OCC(O)COC(N)=O (stereo not given) | 8.17% [at 42.5 µM]
8 | CCOc1ccc2nc(N)sc2c1 | 1.2%
9 | C[C@]12CCC(=O)C=C1CC[C@@H]1[C@@H]2CC[C@@]2(C)[C@H]1CC[C@]2(O)C(=O)CO | 15.6% [at 42.5 µM]
10 | O=C(CC(=O)C(F)(F)F)c1ccccc1 | -1.04%
11 | Cc1c(C(=O)NCCO)[n+](=O)c2ccccc2n1[O-] | -7.65% [at 42.5 µM]
12 | CC(C)(C)c1cccc(O)c1 | 13.7%
13 | CCCCC(CC)COC(=O)COc1cc(Cl)c(Cl)cc1Cl (stereo not given) | 13.4%
14 | CC1CN(c2ccccc2)NC1=O (stereo not given) | -10.4%
15 | O=CCCc1ccccc1 | -0.424%
16 | CC(=O)Nc1ccc(C)c(Cl)c1 | 7.93%
17 | C=CC(C)(O)CC/C=C(\C)CCC=C(C)C (stereo not given) | -0.888%
18 | NNS(=O)(=O)c1ccc(Oc2ccc(S(=O)(=O)NN)cc2)cc1 | 4.06%
19 | COC(C)CCO (stereo not given) | 1.88%
20 | O=c1oc2c(O)c(O)cc3c(=O)oc4c(O)c(O)cc1c4c23 | 4.42% [at 19 µM]

Row | SMILES | activity change, negative = cytotoxicity
21 | CC(C)(CO)[C@@H](O)C(=O)NCCC(=O)O | -2.58%
22 | CCOC(=O)c1cc(=O)c2c(OCC(COc3cccc4oc(C(=O)OCC)cc(=O)c34)OC(=O)[C@@H](N)CCCCN)cccc2o1 | 8.92% [at 42.5 µM]
23 | CC(C)S | -2.18%
24 | CCCCNc1cc(C(=O)O)cc(S(N)(=O)=O)c1Oc1ccccc1 | 9.16% [at 42.5 µM]
25 | CCCc1c2oc(C(=O)O)cc(=O)c2cc2c(=O)cc(C(=O)O)n(CC)c12 | 2.28% [at 42.5 µM]
26 | FC(F)(F)C(F)(F)C(F)(F)C(F)(F)C(F)(F)C(F)(F)C(F)(F)C(F)(F)Br | 13.9% [at 42.5 µM]
27 | CCOC(=O)CS | -11.6%
28 | COc1ccccc1N1CCN(CCCNc2cc(=O)n(C)c(=O)n2C)CC1 | -16.5% [at 42.5 µM]
29 | Nc1cccc(S(=O)(=O)O)c1 | 9.61%
30 | CCCCCOc1ccc(C2SC(=O)NC2=O)cc1OCC (stereo not given) | -0.191% [at 42.5 µM]
31 | CC1(C)C(=O)N(Cl)C(=O)N1Br | 4.18%
32 | OC[C@H]1O[C@@H](O[C@H]2[C@H](O)[C@@H](O)[C@H](O)O[C@@H]2CO)[C@H](O)[C@@H](O)[C@H]1O | 2.92%
33 | O=C(O[C@@H](C(=O)O)[C@@H](OC(=O)c1ccccc1)C(=O)O)c1ccccc1 | 6.5%
34 | CCC/C=C/CO | 11.3%
35 | CC(=O)OC(C)OC(C)=O | 1.21%
36 | Oc1ccccc1F | 0.418%
37 | COC(=O)c1ccc(OC)cc1 | 4.99%
38 | Cc1ccc(C(C)C)cc1O | -0.709%
39 | CCCC(CCC)(C(=O)OCC)C(=O)OCC | 7.98% [at 42.5 µM]
40 | Cc1ccc([N+](=O)[O-])cc1Cl | 3.88%
